{
  "source": "PubChem BioAssay AID488",
  "about": "(PCMD, 2006)",
  "note": "Out of some 62,000 compounds screened, about 40 (0.06%) were called active. No stated cut-off is given here; in the data, active means inhibition above about 22% (passing the limit was not always enough); inconclusive means no clear call, values can overlap the other calls. For the sample, actives were picked, then their nearest neighbours and some compounds at random.",
  "data": [
    {"target": "Cathepsin B (Homo sapiens) (UniProt P07858)", "assay": "human cathepsin B blockade, pooled library – biochemical, compound mixtures, AMC fluorescence, primary screen (AID 488);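 further: 0% = enzyme without compound and 100% = no enzyme blank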", "details": "Purified cathepsin B, AMC dipeptide fluorescence, hits give high values,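 ten-compound pools at 5 µM per compound and 50 µM total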", "values": [
      {"smiles": "O=C(Cn1c(-c2ccc(Cl)cc2)noc1=O)N1CCN(c2ccccc2F)CC1", "inhibition": "-2.31% (inactive)"},
      {"smiles": "COC(=O)C1C(=O)CC(C)(O)C(C(=O)OC)C1c1ccc2c(c1)OCO2", "note": "(stereo unspecified)", "inhibition": "1.84% (inactive)"},
      {"smiles": "CCOC(=O)N1CCN(C(=O)c2ccc(S(=O)(=O)c3ccc(C)cc3)c(NC(C)=O)c2)CC1", "inhibition": "0.155% (inactive)"},
      {"smiles": "CC1(C)Oc2ccc(C(=O)N3CCOCC3)cc2N(CC(=O)Nc2ccccc2)C1=O", "inhibition": "-0.39% (inactive)"},
      {"smiles": "O=C(NCc1ccccn1)c1c(O)c2c([nH]c1=O)CCCC2", "inhibition": "4.33% (inactive)"},
      {"smiles": "CCCCn1c(CCCNC(=O)CC)nc2ccccc21", "inhibition": "1.44% (inactive)"},
      {"smiles": "CCc1ccccc1NC(=O)CSc1nnc([C@@H](NC(=O)OC(C)(C)C)C(C)C)o1", "inhibition": "5.22% (inactive)"},
      {"smiles": "C=CCn1c(=N)n(CC(O)COc2ccc(OC)cc2)c2ccccc21", "note": "(stereo unspecified)", "inhibition": "4.16% (inactive)"},
      {"smiles": "CCOc1ccc(NC(=O)CCS(=O)(=O)c2cccc3nsnc23)cc1", "inhibition": "1.87% (inactive)"},
      {"smiles": "CCOC(=O)CSc1nnc(CNC(=O)c2cccs2)n1-c1ccccc1", "inhibition": "3.94% (inactive)"},
      {"smiles": "COC(=O)C1=C(N)Oc2cc(C)oc(=O)c2C1c1cccnc1", "note": "(stereo unspecified)", "inhibition": "1.64% (inactive)"},
      {"smiles": "C=CCC(NCCCO)c1cccc(OC)c1OC", "note": "(stereo unspecified)", "inhibition": "0.355% (inactive)"},
      {"smiles": "CCC(=O)c1ccc(OCC(O)CN2CCN(c3cccc(C(F)(F)F)c3)CC2)cc1", "note": "(stereo unspecified)", "inhibition": "2.81% (inactive)"},
      {"smiles": "COc1cc(=O)[nH]c(=O)n1C(=O)Cc1ccccc1", "inhibition": "3.21% (inactive)"},
      {"smiles": "CCOC(=O)COc1ccc(Cl)cc1C1NC(=O)NC(C)=C1C(C)=O", "note": "(stereo unspecified)", "inhibition": "-5.4% (inactive)"},
      {"smiles": "O=c1[nH]nc(CSCc2ccccc2Cl)[nH]1", "inhibition": "4.72% (inactive)"},
      {"smiles": "CC(=O)c1c(N2CCOCC2)nc(=S)n(Cc2ccccc2)c1C", "inhibition": "-2.31% (inactive)"},
      {"smiles": "CCOc1c(N2CCCCC2)c(=O)c1=O", "inhibition": "-3.57% (inactive)"},
      {"smiles": "Cc1cc(Cl)c(S(=O)(=O)NCc2cccnc2)cc1OCC(N)=O", "inhibition": "7.41% (inactive)"},
      {"smiles": "COC(=O)Cn1c(=NC(=O)CSCC(=O)Nc2cc(C)on2)sc2ccccc21", "inhibition": "-5.38% (inactive)"},
      {"smiles": "Cc1cc(-n2nc(C)cc2C)n2ncc(-c3ccccc3)c2n1", "inhibition": "-1.95% (inactive)"},
      {"smiles": "COC(=O)COc1ccc(S(=O)(=O)Nc2ccc(NC(C)=O)cc2)cc1", "inhibition": "0.2% (inactive)"},
      {"smiles": "CCCCN(CC)C(=O)CN(C)S(=O)(=O)c1cccc2nsnc12", "inhibition": "0.445% (inactive)"},
      {"smiles": "Cc1cc(NC(=O)COC(=O)c2ccc(F)c(S(=O)(=O)N3CCOCC3)c2)no1", "inhibition": "5.21% (inactive)"},
      {"smiles": "CCn1c(=O)cc(SCC(=O)NCc2ccc3c(c2)OCO3)c2ccccc21", "inhibition": "1.53% (inactive)"},
      {"smiles": "CCOC(=O)CSc1nnc(CNC(=O)c2cccs2)n1-c1cc(OC)ccc1OC", "inhibition": "0.53% (inactive)"},
      {"smiles": "CC(C)c1ccc(NS(=O)(=O)c2cn(C)c(=O)n(C)c2=O)cc1", "inhibition": "3.38% (inactive)"},
      {"smiles": "CN(CCCC(=O)Nc1nccs1)S(=O)(=O)c1ccc(Cl)cc1", "inhibition": "3.83% (inactive)"},
      {"smiles": "CC12COC3(C(=O)Nc4ccc(Cl)cn4)CC1CCC32C", "note": "(stereo unspecified)", "inhibition": "2.24% (inactive)"},
      {"smiles": "O=C(Cn1cnc2c(cnn2-c2ccc(F)cc2)c1=O)NCCc1ccccc1", "inhibition": "-5.56% (inactive)"},
      {"smiles": "Cc1cccc(NC(=O)C2CCN(S(=O)(=O)c3cccc4cccnc34)CC2)c1", "inhibition": "4.24% (inactive)"},
      {"smiles": "CCOC(=O)N1CCC(C(N)=O)CC1", "inhibition": "7.54% (inactive)"},
      {"smiles": "CC(c1nnc(SCC(=O)Nc2sccc2C#N)n1-c1ccc(Cl)cc1)N(C)C", "note": "(stereo unspecified)", "inhibition": "5.86% (inactive)"},
      {"smiles": "C=CCN(c1ccc(C(N)=O)cc1)S(C)(=O)=O", "inhibition": "1.82% (inactive)"},
      {"smiles": "CC(C)C[C@H](NC(=O)[C@@H]1O[C@H]1C(=O)O)C(=O)NCCCCN=C(N)N", "inhibition": "99.7% (active)"},
      {"smiles": "Cc1ccc2cccc(S(=O)(=O)N3CCN(c4ccccc4F)CC3)c2n1", "inhibition": "2.15% (inactive)"},
      {"smiles": "NC(=O)CSC1=Nc2ccccc2C2=NC(CCC(=O)NCc3ccc(F)cc3)C(=O)N12", "note": "(stereo unspecified)", "inhibition": "0.205% (inactive)"},
      {"smiles": "Cn1c(=O)c2c(n(Cc3ccccc3)c1=O)NC(=O)C2CC(=O)N1CCc2ccccc2C1", "note": "(stereo unspecified)", "inhibition": "0.76% (inactive)"},
      {"smiles": "CCCCn1c(CN2CCN(CCO)CC2)nc2ccccc21", "inhibition": "2.92% (inactive)"},
      {"smiles": "Cn1c(=O)c2c(nc(N3CCCCCC3)n2CC(=O)c2ccc(Br)cc2)n(C)c1=O", "inhibition": "6.96% (inactive)"},
      {"smiles": "N#Cc1cccc(CSc2nnc(CCCO)n2-c2ccccc2)c1", "inhibition": "22% (inactive)"},
      {"smiles": "COc1ccc(OCCCC(=O)Nc2nnc(C3CCCO3)s2)cc1", "note": "(stereo unspecified)", "inhibition": "-2.29% (inactive)"},
      {"smiles": "Cc1cccc(OCc2nnc(SCn3nnc4ccccc4c3=O)o2)c1", "inhibition": "-0.48% (inactive)"},
      {"smiles": "COc1ccc(CC(=O)c2ccc(O)cc2O)cc1OC", "inhibition": "-2.36% (inactive)"},
      {"smiles": "CCNc1nc(SCCOc2ccccc2)nc(N(C)C)n1", "inhibition": "3.91% (inactive)"},
      {"smiles": "Cc1ccc(N2CCN(S(=O)(=O)c3ccc(F)cc3)CC2)c(C)c1", "inhibition": "-2.33% (inactive)"}
    ]}
  ]
}
